11 molecules from PubChem BioAssay (EPA / NIEHS) can be followed below.

Where “and” joins values, the source holds several entries; their conditions need not be identical. Identical values can stand only once. Records with an inconclusive call do not appear. A structure can be active in one record and inactive in another. Calls of active or inactive are those of the source. Rule for the calls, unless noted: active = hit-call score of the fitted dose curve at least 0.9, where 1 is the maximum; inactive = score below 0.9.

The nature of assay [1]: CCTE_Deisenroth_5AR_NBTE_donor: CCTE's 5alpha-reductase NanoBRET Target Engagement Assay […], Deisenroth Lab (AID 2284319). The settings on record: actives raise or lower the signal. Summed up: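 In this secondary endpoint, donor luminescence from SRD5A2-NanoLuc in transfected HEK293T flags artifacts. Test chemical (10 nM - 29.9 uM) is present five hours, tracer the last two; mock-tracer wells run plate-matched; data fitted bidirectionally against DMSO.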

Assay [2] is described as follows: IUF_NPC2a_radial_glia_migration_72hr: Leibniz Research Institute for Environmental Medicine (IUF) 72-hour Neural Progenitor Cell Migration Assay for Radial Glia Migration (NPC2a) (AID 2284299). A digest of the protocol: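 Human fetal cortex (GW 16-19) neural progenitor spheres, 0.3 mm, plated on poly-D-lysine/laminin in N2 differentiation medium with compound from day 0. Radial glia migration distance (um, sphere core edge to migration edge) measured manually in four directions on 72 h brightfield images; well mean used.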

Assay [3] in a line: IUF_NPC2b_neuronal_migration_120hr: Leibniz Research Institute for Environmental Medicine (IUF) 120-hour Neural Progenitor Cell Migration Assay for Neuron Migration (NPC2b) (AID 2284300). A digest of the protocol: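 0.3 mm hNPC spheres on poly-D-lysine/laminin in N2 differentiation medium exposed 120 h, half-medium refresh day 3; 7 concentrations, DMSO max 0.1%. Neuron (TUBB3) distance from sphere core by ICC imaging, normalised to radial glia migration.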

A short description of assay [4]: IUF_NPC3_neuronal_differentiation_120hr: Leibniz Research Institute for Environmental Medicine (IUF) 120-hour Neuronal Differentiation Assay (NPC3) (AID 2284301). A digest of the protocol:
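Primary human fetal neural progenitor spheres (GW 16-19, 0.3 mm) plated on poly-D-lysine/laminin in N2 medium, exposed from day 0 for 120 h with half-medium refresh at day 3. TUBB3+ cells as percent of Hoechst nuclei in migration area; DMSO baseline.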

A short description of assay [5]: IUF_NPC4_neurite_length_120hr: Leibniz Research Institute for Environmental Medicine (IUF) 120-hour Neuronal Morphology Assay for Neurite Length (NPC4) (AID 2284302). Summed up:
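Human fetal cortex (GW 16-19) neural progenitor spheres, 0.3 mm, were plated on poly-D-lysine/laminin in N2 differentiation medium and exposed from day 0 for 120 h, half-feeding at day 3. Mean TUBB3+ neurite length (µm) came from skeletonized images, relative to DMSO.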

Assay [6] can be described thus: IUF_NPC4_neurite_area_120hr: Leibniz Research Institute for Environmental Medicine (IUF) 120-hour Neuronal Morphology Assay for Neurite Area (NPC4) (AID 2284305; active = hit-call score of the fitted dose curve at least 0.9, where 1 is the maximum). Summed up: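 Human fetal cortex-derived neural progenitor spheres (0.3 mm, GW 16-19) plated on poly-D-lysine/laminin in N2 differentiation medium and exposed from day 0 for 120 h across 7 concentrations plus solvent control. Neurite area is mean pixel area per TUBB3-positive neuron via skeletonization, analysed relative to DMSO.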

A short description of assay [7]: IUF_NPC2-5_cytotoxicity_72hr: Cytotoxicity Assessment at 72 hours in the Leibniz Research Institute for Environmental Medicine (IUF) Neural Progenitor Cell Migration and Differentiation Assay for Cytotoxicity (NPC2-5) (AID 2284306; active = hit-call score of the fitted dose curve at least 0.9, where 1 is the maximum;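 note: LDH release into supernatant measured by resorufin fluorescence marking membrane damage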). A digest of the protocol:
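Human fetal (GW 16-19) neural progenitor spheres, 0.3 mm, plated on poly-D-lysine/laminin in N2 differentiation medium and exposed from day 0 to 7 concentrations plus solvent control (DMSO ≤0.1%). LDH-dependent resazurin-to-resorufin fluorescence in supernatant at 72 h.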

A short description of assay [8]: IUF_NPC2-5_cytotoxicity_120hr: Cytotoxicity Assessment at 120 hours in the Leibniz Research Institute for Environmental Medicine (IUF) Neural Progenitor Cell Migration and Differentiation Assay (NPC2-5) (AID 2284307; active = hit-call score of the fitted dose curve at least 0.9, where 1 is the maximum;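 for AC50: LDH released into supernatant as membrane damage marker via resorufin fluorescence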). A digest of the protocol:
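Human fetal (GW 16-19) neural progenitor spheres (0.3 mm) plated on poly-D-lysine/laminin in N2 differentiation medium, exposed 120 h with half-medium renewal at day 3; 7 concentrations plus solvent control, DMSO ≤0.1%. LDH release in supernatant read by resorufin fluorescence.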

Assay [9] can be described thus: IUF_NPC2-5_cell_number_120hr: Cell Number Assessment at 120 hours in the Leibniz Research Institute for Environmental Medicine (IUF) Neural Progenitor Cell Migration and Differentiation Assay (NPC2-5) (AID 2284308).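 Note: count of Hoechst-stained nuclei in migration zone around plated human neural progenitor spheres.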 Summed up:
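Human fetal neural progenitor spheres (0.3 mm) plated on poly-D-lysine/laminin in N2 differentiation medium, exposed five days across 7 concentrations with half-medium refresh at day 3. Hoechst-positive nuclei counted in migration area at 120 h, relative to DMSO.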

The nature of assay [10]: IUF_NPC2-5_viability_120hr: Viability Assessment at 120 hours in the Leibniz Research Institute for Environmental Medicine (IUF) Neural Progenitor Cell Migration and Differentiation Assay (NPC2-5) (AID 2284312). A digest of the protocol:
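Human fetal (GW 16-19) neural progenitor spheres of 0.3 mm were plated on poly-D-lysine/laminin in N2 differentiation medium and exposed from day 0 for 120 h, with half-medium refresh at day 3. Viability was read as alamar blue resazurin-to-resorufin fluorescence against DMSO.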

The nature of assay [11]: CCTE_Mundy_HCI_iCellGluta_NOG_NeuriteLength: CCTE's Neurite Outgrowth Assay in iCellGluta cells for Neurite Length, Mundy Lab (AID 2284318; active = hit-call score of the fitted dose curve at least 0.9, where 1 is the maximum). Summed up: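 Automated high-content imaging of betaIII-tubulin (Alexa Fluor-488) and Hoechst-stained cells gave neurite length, normalized to the DMSO baseline.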
A further assay relates to IYD (gene 389434). The assay can be described thus: CCTE_GLTED_hIYD: CCTE's human Iodotyrosine Deiodinase (xIYD) Inhibition Assay, Great Lakes Toxicology and Ecology Division (GLTED) Lab (AID 2284317; active = hit-call score of the fitted dose curve at least 0.9, where 1 is the maximum;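 note: cell-free human IYD enzyme made in baculovirus insect cells; iodide freed from monoiodotyrosine measured by cerium arsenite color change at 420 nm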). A digest of the protocol:
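Human IYD expressed in a baculovirus-insect cell system was incubated 3 h with monoiodotyrosine and test chemical. Released iodide, separated on Dowex columns, was quantified by the Sandell-Kolthoff reaction at 420 nm; plates were normalized to MNT and DMSO/NaOH controls.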

Assay [12] is described as follows: IUF_NPC5_oligodendrocyte_differentiation_120hr: Leibniz Research Institute for Environmental Medicine (IUF) 120-hour Oligodendrocyte Differentiation Assay (NPC5) (AID 2284304; active = hit-call score of the fitted dose curve at least 0.9, where 1 is the maximum;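 note: primary human fetal neural progenitor spheres plated to migrate and differentiate; share of O4-positive cells among Hoechst nuclei found by CNN image analysis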). Summed up:
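Human fetal neural progenitor spheres (0.3 mm) plated on poly-D-lysine/laminin in N2 differentiation medium and exposed for 120 h at 7 concentrations, with half-medium renewal at day 3. O4-positive cells identified by CNN, expressed as percent of Hoechst nuclei.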

Read-out in another assay: CD69, CD69 (gene 969)
The assay can be described thus: BSK_LPS_CD69: BioMAP Diversity Plus: LPS Assay for CD69 Biomarker Activity (AID 2284303). As to conditions: primary human HUVEC with PBMC. A digest of the protocol: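 Human umbilical vein endothelial cells co-cultured with PBMC under LPS stimulation, chemical exposure 24 h; cell-surface CD69 measured by ELISA and fitted in the positive direction versus DMSO.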

The nature of assay [13]: VALA_TUBHUV_Agonist_CellCount: Viability Assessment in the VALA Sciences human Umbilical Vein Endothelial Tubule Formation (TUBHUV) Agonism Assay (AID 2284309; active = hit-call score of the fitted dose curve at least 0.9, where 1 is the maximum). A digest of the protocol:
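HUVEC co-cultured 1:3 with HDF for 3 days in 10 ng/ml VEGF, then compounds added in VEGF medium for a further 3 days (72 h). Nuclear-stain/CD31 imaging cell count. Positive-direction fit versus 0.1% DMSO vehicle.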

Assay [14] in a line: VALA_TUBIPS_Agonist_TubuleLength: VALA Sciences human iPS-derived Endothelial Tubule Formation (TUBIPS) Agonism Assay (AID 2284311; active = hit-call score of the fitted dose curve at least 0.9, where 1 is the maximum). Summed up: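 Human iPS-derived endothelial cells were exposed to compound for 72 h. Tubule formation was imaged by high-content fluorescence and scored as gain of signal relative to DMSO vehicle (agonist mode).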
Assay [15] can be described thus: VALA_TUBIPS_Antagonist_TubuleLength: VALA Sciences human iPS-derived Endothelial Tubule Formation (TUBIPS) Antagonist Assay (AID 2284313; active = hit-call score of the fitted dose curve at least 0.9, where 1 is the maximum). A digest of the protocol:
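Cells grown 3 days with 10 ng/ml VEGF, then exposed to compounds in VEGF medium for another 3 days. After fixation, nuclear stain and CD31 immunofluorescence imaging gave mean total tubule length against 0.1% DMSO; suramin (100 uM) inhibition control.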

The nature of assay [16]: VALA_MIGHUV2_WoundArea: VALA Sciences human Umbilical Vein Endothelial Cell Migration (MIGHUV) Assay, Area of Scratch Wound after Recovery (AID 2284316; active = hit-call score of the fitted dose curve at least 0.9, where 1 is the maximum). A digest of the protocol:
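HUVEC seeded at 9000 cells/well, scratched after 24 h; test chemical added within 30 min, 6-point concentration response in triplicate (0.1% DMSO vehicle). After 24 h wound recovery, cells fixed and Hoechst-stained nuclei in wound area imaged; Cytochalasin D reference control.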

The next assay concerns TTR (gene 7276). Put plainly: CCTE_GLTED_hTTR_0.5uM: CCTE's human Transthyretin (hTTR) Inhibition Assay, with 0.5uM TTR, Great Lakes Toxicology and Ecology Division (GLTED) Lab (AID 2284320). Summed up: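 Cell-free displacement assay in which human TTR at 0.5 uM was incubated with test chemical for 2 h. Displacement of the ANSA probe was read by fluorescence at 380 nm excitation/475 nm emission. Loss of signal was fitted in the positive direction versus DMSO.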

Consider `CCCN(CCC)c1c([N+](=O)[O-])cc(C(F)(F)F)cc1[N+](=O)[O-]`, for which, in assay [1], the outcome was inactive.
Consider `CCC(C)(C)C(=O)OC1=C(c2ccc(Cl)cc2Cl)C(=O)OC12CCCCC2`, for which the result in assay [2], in assay [3], in assay [4], in assay [5], in assay [6] and in assay [7] was inactive. For the same molecule, the molecule was classed as inactive in [8], in assay [9] and in [10]. Besides, the half-maximal activity concentration (AC50) (usually the midpoint of the concentration-response curve, whichever way the signal moves) in assay [11] is 21.9 µM (active).
In the case of `CCOCN(C(=O)CCl)c1c(C)cccc1CC`, in the assay with IYD (gene 389434), the molecule was classed as inactive.
On to `O=[N+]([O-])/N=C1\NCCN1Cc1ccc(Cl)nc1`, for which the molecule was classed as inactive in [2], in assay [3], in [4], in assay [5], in assay [12] and in assay [6]. For the same molecule, the molecule was called inactive in [7], in assay [8], in [9], in assay [10] and in [1]. The concentration at half-maximal activity (AC50) in assay [11] is 15 µM (active).
For the molecule `O=C1c2ccccc2C(=O)N1SC(Cl)(Cl)Cl`, in [1], the result was inactive.
`CC1(c2ccc(Oc3ccccc3)cc2)OC(=O)N(Nc2ccccc2)C1=O` (configuration not stated): the outcome in [2], in assay [3], in [4], in assay [5], in assay [6] and in assay [7] was inactive. Moreover, the result in assay [8], in assay [9], in assay [10], in assay [11] and in assay [1] was inactive. The AC50 in assay [12] was 1.61 µM (active).
In the case of `ClC1C(Cl)C(Cl)C(Cl)C(Cl)C1Cl` (configuration not stated), the molecule was classed as inactive in assay [1].
Turning to `CCCN(CCOc1c(Cl)cc(Cl)cc1Cl)C(=O)n1ccnc1`, the molecule was called inactive (in the assay with IYD (gene 389434); in assay [1]).
On to `CC[C@H](C)[C@H]1O[C@]2(C=C[C@@H]1C)C[C@@H]1C[C@@H](C/C=C(\C)[C@@H](O[C@H]3C[C@H](OC)[C@@H](O[C@H]4C[C@H](OC)[C@@H](O)[C@H](C)O4)[C@H](C)O3)[C@@H](C)/C=C/C=C3\CO[C@@H]4[C@H](O)C(C)=C[C@@H](C(=O)O1)[C@]34O)O2` (tested in a mixture with another compound), for which the AC50 in assay [2] is 7.19 µM (active); in assay [5], 7.61 µM (active); in assay [12], 0.444 µM (active); in assay [7], 7.55 µM (active); in [8], 6.89 µM (active); in assay [9], 7.63 µM (active). Besides, the AC50 in assay [10] was 8.02 µM (active); in [11] it was 3.44 µM (active). Moreover, the call in assay [3] and in assay [6] was inactive.
`COP(=O)(OC)OC=C(Cl)Cl`: the AC50 in assay [2] is 59.7 µM (active); in [3] it was 53.3 µM (active); in assay [5], 13.5 µM (active); in [6] it was 13.3 µM (active); in assay [8], 89 µM (active); in assay [9], 15 µM (active). Moreover, the AC50 in assay [10] is 29.7 µM (active); in assay [11] it was 12.9 µM (active). In addition, in assay [7], the outcome was inactive.
With `O=S(=O)(O)C(F)(F)C(F)(F)C(F)(F)C(F)(F)C(F)(F)C(F)(F)C(F)(F)C(F)(F)F`, the AC50 in assay [2] is 68.6 µM (active); in assay [4], 2.09 µM (active); in assay [5], 0.362 µM (active); in [7], 79.3 µM (active); in [8], 62.4 µM (active); in assay [9], 73 µM (active). Also, the AC50 with IYD (gene 389434) is 59 µM (active) and 90.4 µM (active); in the assay on TTR (gene 7276), 489 nM (active) and 455 nM (active). The outcome in [2] is “inactive”; in assay [3], “inactive”; in assay [4], “inactive”; in [5], “inactive”; with CD69, CD69 (gene 969), “inactive”; in assay [12], “inactive”. For the same molecule, the result in assay [8], in assay [9], in assay [13], in assay [14], in assay [10] and in [15] was inactive. Further, the molecule was classed as inactive (in assay [16]; in the assay on IYD (gene 389434); in [11]).
